As a reminder, the AC50 is the midpoint of the concentration-response curve, whichever way the signal moves.

The source made the active and inactive calls. How the source made its calls: active means hit-call score of the fitted dose curve at least 0.9, where 1 is the maximum; inactive means score below 0.9.

This passage reports outcome and AC50 results from PubChem BioAssay (EPA / NIEHS).

A short description of experiment [1]: ATG_CRE_CIS: Attagene CIS-FACTORIAL HepG2 Assay for human cAMP Responsive Element (CRE) binding protein 3 (AID 2282926). The settings on record: HepG2 CRE cis-reporter, Attagene multiplexed mRNA; actives raise or lower the signal. Summed up:
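Transfected HepG2 were treated for 24 hours, then RNA was extracted and reporter cDNA amplified with sequence-specific primers. Labelled fragments were separated by capillary electrophoresis, and the CRE signal was fitted bidirectionally with DMSO as baseline.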

The target of experiment [2] is CCAAT/enhancer-binding protein beta (Homo sapiens) (UniProt P17676). Kind of experiment: ATG_C_EBP_CIS: Attagene CIS-FACTORIAL HepG2 Assay for human CCAAT/Enhancer Binding Protein (C/EBP) beta (AID 2282927). As to conditions: HepG2 Attagene cis-factorial transcription factor reporter; actives raise or lower the signal. The procedure, abridged:
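HepG2 transiently transfected with multiplexed reporter units under cis-regulatory promoters reporting endogenous C/EBPb activity. After 24 h exposure, reporter mRNA assayed by RT-PCR, fluorescent labelling, HpaI digestion and capillary electrophoresis; bidirectional fitting versus DMSO.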

Experiment [3] can be described thus: ATG_CMV_CIS: Attagene CIS-FACTORIAL HepG2 Assay for human CMV (Internal Marker) (AID 2282928).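 Further: endpoint acts as a background internal control marker rather than a target.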 The settings on record: HepG2 CMV promoter reporter, transcription factor profiling; actives raise or lower the signal. The procedure, abridged: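 Endogenous transcription factor activity read in HepG2 via transfected cis-promoter reporter units. After 24 h dosing, reporter mRNA measured by RT-PCR/capillary electrophoresis; gain or loss of signal fit relative to DMSO.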

Experiment [4] in a line: ATG_DR4_LXR_CIS: Attagene CIS-FACTORIAL HepG2 Assay for human Liver X Receptor (LXR), DR4 submotif (AID 2282929). The settings on record: HepG2 Attagene DR4 cis-reporter, mRNA transcription; actives raise or lower the signal. Summed up: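 After transient transfection with multiplexed cis-promoter reporter units, HepG2 cells received test chemicals for 24 h. Reporter mRNA induction, detected by fluorescence after RT-PCR and capillary electrophoresis, was scored relative to DMSO.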

Experiment [5] addresses Aryl hydrocarbon receptor (Homo sapiens) (UniProt P35869). Kind of experiment: ATG_Ahr_CIS: Attagene CIS-FACTORIAL HepG2 Assay for human Aryl Hydrocarbon Receptor (Ahr) (AID 2282930). The settings on record: HepG2 AhR cis-factorial reporter transcription; actives raise or lower the signal. The procedure, abridged: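 HepG2 cells transiently transfected with cis-element-driven multiplexed reporter units; endogenous AhR activity read as reporter mRNA 24 h after dosing, via RT-PCR, 6-FAM labelling, HpaI digestion and capillary electrophoresis. Bidirectional fit relative to DMSO.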

A short description of experiment [6]: ATG_AP_1_CIS: Attagene CIS-FACTORIAL HepG2 Assay for human Activator Protein 1 (AP-1) (AID 2282931). As to conditions: HepG2 Attagene cis-factorial AP-1 reporter mRNA; actives raise or lower the signal. The procedure, abridged:
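After 24 h incubation with test chemical, RNA from transfected HepG2 cells was reverse-transcribed, amplified, fluorescently labelled and digested before capillary electrophoresis. Reporters were driven by cis-regulatory promoters; activity fitted bidirectionally versus DMSO.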

Experiment [7] is described as follows: ATG_AP_2_CIS: Attagene CIS-FACTORIAL HepG2 Assay for human Activator Protein 2 (AP-2) (AID 2282932). As to conditions: HepG2 AP-2 cis-reporter, Attagene transcription factor profiling; actives raise or lower the signal. The procedure, abridged:
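HepG2 cells transiently transfected with cis-element reporter units and exposed for 24 h. Reporter mRNA measured by RT-PCR, FAM labelling, HpaI digestion and capillary electrophoresis. Changes in either direction fitted relative to DMSO.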

Experiment [8] can be described thus: ATG_BRE_CIS: Attagene CIS-FACTORIAL HepG2 Assay for human Bone Morphogenetic Protein (BMP) Response Element (BRE) (AID 2282933). The settings on record: HepG2 BMP response element reporter, Attagene transcription factor profiling; actives raise or lower the signal. The procedure, abridged: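 Endogenous transcription factor activity at a BMP response element was monitored in transfected HepG2 cells 24 h after dosing. Fluorescent RT-PCR products were resolved by capillary electrophoresis, and activity was fitted in both directions versus DMSO.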

The target in experiment [9] is Retinoic acid receptor alpha (Homo sapiens) (UniProt P10276). Kind of experiment: ATG_DR5_RAR_CIS: Attagene CIS-FACTORIAL HepG2 Assay for human Retinoic Acid Receptor Alpha (RARE), DR5 submotif (AID 2282934).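 On AC50: reporter responds to endogenous RAR alpha beta and gamma in HepG2 not RARA alone.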 As to conditions: HepG2 Attagene cis-factorial RARE DR5 reporter, mRNA; actives raise or lower the signal. Summed up: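 HepG2 cells transiently transfected with multiplexed reporter units; DR5 cis-element drives reporter through endogenous transcription factors. After 24 h dosing, reporter mRNA quantified by RT-PCR, fluorescent labeling, HpaI digestion and capillary electrophoresis; bidirectional fitting versus DMSO.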
Chain of Retinoic acid receptor alpha (Homo sapiens) (P10276 whole entry, looked up): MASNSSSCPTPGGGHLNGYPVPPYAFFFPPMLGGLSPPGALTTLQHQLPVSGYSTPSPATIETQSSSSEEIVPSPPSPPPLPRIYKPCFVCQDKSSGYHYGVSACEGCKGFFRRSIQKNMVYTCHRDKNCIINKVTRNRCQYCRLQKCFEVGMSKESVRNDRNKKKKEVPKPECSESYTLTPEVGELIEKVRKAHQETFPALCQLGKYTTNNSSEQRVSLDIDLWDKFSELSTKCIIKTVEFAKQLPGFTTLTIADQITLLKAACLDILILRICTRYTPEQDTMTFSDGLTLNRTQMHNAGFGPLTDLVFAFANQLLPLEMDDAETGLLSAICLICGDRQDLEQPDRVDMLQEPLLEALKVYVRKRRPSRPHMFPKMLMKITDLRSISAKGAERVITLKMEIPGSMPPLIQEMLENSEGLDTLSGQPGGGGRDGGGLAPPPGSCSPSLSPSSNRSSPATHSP

Experiment [10] deals with Transcription factor E2F1 (Homo sapiens) (UniProt Q01094). Description: ATG_E2F_CIS: Attagene CIS-FACTORIAL HepG2 Assay for human E2F Transcription Factor 1 (AID 2282935). As to conditions: HepG2 Attagene cis-reporter, E2F reporter RNA transcripts; actives raise or lower the signal. Summed up:
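Endogenous E2F1 activity read through cis-promoter reporter units transfected into HepG2. After 24 h compound treatment, reporter mRNA measured by RT-PCR, HpaI digestion and capillary electrophoresis. Bidirectional fit versus DMSO.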

A short description of experiment [11]: ATG_E_Box_CIS: Attagene CIS-FACTORIAL HepG2 Assay for human Enhancer Box (E-box) (AID 2282936). As to conditions: HepG2 E-box cis-reporter transcription, actives raise or lower the signal. The procedure, abridged: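 HepG2 cells transiently transfected with multiplexed cis-element reporter units, dosed 24 h; reporter mRNA quantified by RT-PCR, 6-FAM labelling, HpaI digestion and capillary electrophoresis. E-box (USF1) signal fitted bidirectionally vs DMSO.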

Experiment [12] can be described thus: ATG_M_61_CIS: Attagene CIS-FACTORIAL HepG2 Assay for M61 Transcription Factor (Internal Marker) (AID 2282937). As to conditions: HepG2 Attagene CIS-FACTORIAL M61 internal marker reporter; actives raise or lower the signal. The procedure, abridged: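 Using transiently transfected HepG2 liver cells, reporter transcript levels were assessed 24 h post-dosing by RT-PCR and capillary electrophoresis. Changes in either direction were fitted relative to DMSO controls.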

A short description of experiment [13]: ATG_EGR_CIS: Attagene CIS-FACTORIAL HepG2 Assay for human Early Growth Response 1 (EGR1) (AID 2282938). The settings on record: HepG2 Attagene CIS-FACTORIAL EGR reporter mRNA; actives raise or lower the signal. Summed up:
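Fluorescent capillary-electrophoresis signal of reporter cDNA fragments serves as read-out. HepG2 cells bear transiently transfected cis-promoter reporter units and are exposed 24 h; gain- or loss-of-signal is fitted against DMSO.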

A short description of experiment [14]: ATG_M_19_CIS: Attagene CIS-FACTORIAL HepG2 Assay for M19 Transcription Factor (Internal Marker) (AID 2282939). The settings on record: HepG2 Attagene CIS-FACTORIAL M19 internal marker reporter; actives raise or lower the signal. Summed up: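 Background-control endpoint from a multiplexed HepG2 reporter panel. Cells carrying cis-regulated reporter constructs are treated 24 h, then reporter transcripts are amplified, fluorescently labelled and sized by capillary electrophoresis. DMSO defines baseline.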

Experiment [15] can be described thus: ATG_Ets_CIS: Attagene CIS-FACTORIAL HepG2 Assay for human Erythroblast Transformation Specific (ETS) (AID 2282941). The settings on record: HepG2 ETS cis-reporter transcription, actives raise or lower the signal. Summed up: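 Steps: transfect HepG2 with multiple reporter units; treat compound 24 h; isolate RNA, DNase-treat, reverse-transcribe; PCR-amplify, label with 6-FAM, digest with HpaI; separate by capillary electrophoresis. Activity fitted both directions versus DMSO.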

The target of experiment [16] is Hepatocyte nuclear factor 3-beta (Homo sapiens) (UniProt Q9Y261). Description: ATG_FoxA2_CIS: Attagene CIS-FACTORIAL HepG2 Assay for human Forkhead box A2 (FOXA2) (AID 2282942). The settings on record: HepG2 cis-reporter transcription factor activity, 24 h; actives raise or lower the signal. The procedure, abridged:
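Fluorescence signal of reporter cDNA fragments, separated by capillary electrophoresis, reflects endogenous transcription factor activity in transfected HepG2 after 24 h. Both increases and decreases fitted against DMSO.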

The nature of experiment [17]: ATG_FoxO_CIS: Attagene CIS-FACTORIAL HepG2 Assay for human Forkhead box O (FoxO) (AID 2282943). The settings on record: HepG2 Attagene cis-reporter, FoxO element, mRNA; actives raise or lower the signal. The procedure, abridged:
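HepG2 cells transiently transfected with cis-element-driven reporter units report endogenous FoxO activity. After 24 h chemical exposure, reporter mRNA quantified by RT-PCR, fluorescent labeling, HpaI digestion and capillary electrophoresis; bidirectional fit versus DMSO.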

The nature of experiment [18]: ATG_GATA_CIS: Attagene CIS-FACTORIAL HepG2 Assay for human GATA Binding Protein (AID 2282944). The settings on record: HepG2 GATA cis-element reporter, Attagene multiplex mRNA; actives raise or lower the signal. Summed up:
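Endogenous transcription factor activity was captured through cis-promoter-driven reporters in transfected HepG2 cells. After 24 h exposure, reporter transcripts were quantified by RT-PCR with fluorescent capillary electrophoresis, and responses fitted both directions against DMSO.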

The nature of experiment [19]: ATG_GLI_CIS: Attagene CIS-FACTORIAL HepG2 Assay for human Zinc Finger Protein GLI1 (AID 2282945). As to conditions: HepG2, Attagene cis-factorial reporter mRNA, GLI element; actives raise or lower the signal. The procedure, abridged:
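Transiently transfected HepG2 cells report endogenous transcription factor activity via cis-element-driven reporter units. After 24 h compound exposure, reporter mRNA was measured by RT-PCR with capillary electrophoresis; bidirectional fitting against DMSO baseline.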

Chain of Aryl hydrocarbon receptor (Homo sapiens) (P35869 whole entry, looked up): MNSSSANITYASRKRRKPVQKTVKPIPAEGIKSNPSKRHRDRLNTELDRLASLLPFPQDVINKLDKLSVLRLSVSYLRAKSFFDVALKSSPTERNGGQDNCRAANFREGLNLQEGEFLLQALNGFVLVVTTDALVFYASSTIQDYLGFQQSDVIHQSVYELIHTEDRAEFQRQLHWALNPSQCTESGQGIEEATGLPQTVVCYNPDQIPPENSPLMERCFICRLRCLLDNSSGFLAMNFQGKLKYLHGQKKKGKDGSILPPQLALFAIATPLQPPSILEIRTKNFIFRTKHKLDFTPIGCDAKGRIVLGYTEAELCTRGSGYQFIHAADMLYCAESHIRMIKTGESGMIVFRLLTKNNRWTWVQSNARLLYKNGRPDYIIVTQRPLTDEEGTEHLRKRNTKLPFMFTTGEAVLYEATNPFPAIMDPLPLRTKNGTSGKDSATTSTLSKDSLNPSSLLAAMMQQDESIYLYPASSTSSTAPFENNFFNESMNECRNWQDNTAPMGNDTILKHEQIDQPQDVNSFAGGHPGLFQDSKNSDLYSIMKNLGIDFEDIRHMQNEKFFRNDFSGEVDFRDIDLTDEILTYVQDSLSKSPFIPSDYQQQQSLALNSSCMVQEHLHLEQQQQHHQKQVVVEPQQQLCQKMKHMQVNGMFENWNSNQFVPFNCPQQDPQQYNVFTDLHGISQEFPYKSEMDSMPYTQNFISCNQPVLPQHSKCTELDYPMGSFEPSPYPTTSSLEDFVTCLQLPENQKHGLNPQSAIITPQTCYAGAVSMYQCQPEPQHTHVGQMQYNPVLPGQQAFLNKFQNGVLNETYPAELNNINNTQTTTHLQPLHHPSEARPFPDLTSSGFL
Chain of Hepatocyte nuclear factor 3-beta (Homo sapiens) (Q9Y261 whole entry, looked up, the tested form may be a part): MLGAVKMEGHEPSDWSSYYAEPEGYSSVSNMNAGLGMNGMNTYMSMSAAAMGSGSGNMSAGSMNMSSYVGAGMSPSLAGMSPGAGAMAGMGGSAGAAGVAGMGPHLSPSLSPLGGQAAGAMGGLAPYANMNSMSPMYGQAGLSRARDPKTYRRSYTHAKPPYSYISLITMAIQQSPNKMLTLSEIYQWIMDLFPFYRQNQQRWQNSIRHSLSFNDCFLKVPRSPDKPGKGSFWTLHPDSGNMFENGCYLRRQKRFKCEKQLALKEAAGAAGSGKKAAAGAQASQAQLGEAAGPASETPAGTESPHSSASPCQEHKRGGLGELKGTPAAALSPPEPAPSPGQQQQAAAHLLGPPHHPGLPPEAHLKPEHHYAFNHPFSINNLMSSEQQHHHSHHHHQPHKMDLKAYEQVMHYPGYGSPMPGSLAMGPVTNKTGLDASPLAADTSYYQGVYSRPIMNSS
Chain of CCAAT/enhancer-binding protein beta (Homo sapiens) (P17676 whole entry, looked up): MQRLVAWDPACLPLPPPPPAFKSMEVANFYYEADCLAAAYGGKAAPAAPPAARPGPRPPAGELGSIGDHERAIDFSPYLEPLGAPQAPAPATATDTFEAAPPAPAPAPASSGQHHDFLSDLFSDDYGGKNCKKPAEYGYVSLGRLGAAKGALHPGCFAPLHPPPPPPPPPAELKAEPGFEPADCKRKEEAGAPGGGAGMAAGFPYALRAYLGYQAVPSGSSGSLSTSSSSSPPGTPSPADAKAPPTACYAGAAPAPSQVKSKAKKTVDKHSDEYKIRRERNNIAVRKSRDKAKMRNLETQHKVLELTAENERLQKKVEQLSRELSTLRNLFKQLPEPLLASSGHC
Chain of Transcription factor E2F1 (Homo sapiens) (Q01094 whole entry, looked up): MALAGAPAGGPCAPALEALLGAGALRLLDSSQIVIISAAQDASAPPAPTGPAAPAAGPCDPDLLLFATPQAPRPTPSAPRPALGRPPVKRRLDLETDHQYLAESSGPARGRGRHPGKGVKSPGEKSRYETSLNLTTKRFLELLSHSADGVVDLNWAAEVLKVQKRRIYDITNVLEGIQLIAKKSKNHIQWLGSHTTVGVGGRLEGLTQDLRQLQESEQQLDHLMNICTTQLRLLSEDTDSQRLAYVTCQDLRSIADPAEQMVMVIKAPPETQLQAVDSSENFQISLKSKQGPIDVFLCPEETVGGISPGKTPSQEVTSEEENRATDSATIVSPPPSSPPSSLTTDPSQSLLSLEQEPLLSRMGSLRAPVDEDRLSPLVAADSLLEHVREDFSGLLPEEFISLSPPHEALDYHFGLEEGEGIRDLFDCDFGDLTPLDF

In the case of `COc1ccc(N)c([N+](=O)[O-])c1`, the call in [1], in [2], in experiment [3], in experiment [4], in experiment [5] and in [6] was inactive. The call in experiment [7], in [8], in [9], in experiment [10], in experiment [11] and in [12] was inactive. In addition, the outcome in experiment [13], in [14], in experiment [15], in [16], in experiment [17] and in [18] was inactive. In addition, the call in experiment [19] was inactive.

Regarding `C=CCCCCCCCCCC`, the outcome in [1], in experiment [2], in experiment [3], in experiment [4], in experiment [5] and in experiment [6] was inactive. In addition, the outcome in experiment [7], in experiment [8], in experiment [9], in [10], in experiment [11] and in experiment [12] was inactive. Besides, the compound was called inactive in experiment [13], in experiment [14], in experiment [15], in experiment [16], in [17] and in [18]. Moreover, the compound was called inactive in experiment [19].

Regarding `CCOC(=O)c1ccc(N)cc1`, the outcome in [1], in experiment [2], in experiment [3], in experiment [4], in experiment [5] and in experiment [6] was inactive. The result in experiment [7], in [8], in experiment [9], in experiment [10], in experiment [11] and in experiment [12] was inactive. The outcome in experiment [13], in experiment [14], in experiment [15], in [16], in experiment [17] and in [18] was inactive. The result in experiment [19] was inactive.

Regarding `CCc1cc(Cc2cc(CC)cc(C(C)(C)C)c2O)c(O)c(C(C)(C)C)c1`, the half-maximal activity concentration (AC50) in [1] is 19.1 µM (active); in [4] it was 14.8 µM (active); in experiment [6], 9.51 µM (active); in experiment [8] it was 4.81 µM (active); in experiment [9] it was 2.28 µM (active); in experiment [13], 18.5 µM (active). In addition, in [19], the AC50 was 17.1 µM (active). For the same compound, the outcome in experiment [2], in experiment [3], in [5], in experiment [7], in experiment [10] and in experiment [11] was inactive. Besides, the call in experiment [12], in experiment [14], in experiment [15], in [16], in experiment [17] and in [18] was inactive.
